Source: PubChem BioAssay
Results filed as inconclusive are left out. Activity calls are given as the source filed them. Unless noted, the limit is not given here; nearly all actives have AC50 up to about 26 µM.

What was measured:
[1] = growth inhibition of DIPG glioma cells, dose response, cell-based, SU-DIPG-XVII, MIPE5.0, CellTiter-Glo, qHTS (AID 1347060); details: SU-DIPG-XVII viability, CellTiter-Glo ATP luminescence;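 as to AC50: cells exposed to compound for 48 hours before viability readout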
[2] = growth inhibition of DIPG glioma cells, dose response, cell-based, SU-DIPG-XIII, MIPE5.0, CellTiter-Glo, qHTS (AID 1347064; cut-off not given, nearly all actives have AC50 up to about 23 µM;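 as to AC50: cells exposed to compound for 48 hours before the viability read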); details: SU-DIPG-XIII viability, CellTiter-Glo ATP luminescence
[3] = viability loss in pontine glioma line – cell-based, SU-DIPG-XXV, MIPE5.0, CellTiter-Glo, qHTS, dose response (AID 1347065); details: CellTiter-Glo ATP luminescence;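 also: cells exposed to compound for 48 hours before ATP readout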
[4] = SU-DIPG-XXV glioma cell viability, MIPE5.0 library, qHTS (AID 1347068; cut-off not given, nearly all actives have IC50 up to about 30 µM;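 as to IC50: cells exposed to compound for 48 hours before viability readout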)
[5] = sensitizers of A549 cells to miR-34 induction, primary screen, imaging, A549 dox-inducible miR-34, nuclei and caspase counts (AID 1347080;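 active = compounds whose cell count with miR-34 switched on is under 0.7 times the count with it off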); details: A549 miR-34 inducible, Hoechst nuclei count, 48 h
[6] = survival rescue of mitochondrial mutant cells in low glucose, primary screen, MELAS cybrids, Rieske KO mouse fibroblasts, CellTiter-Glo (AID 1508586;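 active = mean z-score across replicates of 1.96 or higher in either the MELAS or the Rieske mutant cell line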;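 also: z relative to plate mean and SD of compound and empty wells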)
[7] = ovarian cancer cell viability with rucaparib, profiling panel, oncology-focused library, rucaparib conditional (AID 1508598;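 active = normalized viability below 100% at a tested concentration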); details: patient-derived ovarian cancer cells, CellTiter-Glo viability, 144 h, stronger effect = lower value
[8] = JHH-DIPG-1 glioma cell viability, MIPE5.0 library, CellTiter-Glo luminescence, qHTS (AID 1347067); details: JHH-DIPG-1 glioma viability, CellTiter-Glo ATP luminescence;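 also: cells exposed to compound for 48 hours before readout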
[9] = stronger effect = lower value, cell number ratio, induced over uninduced
[10] = measured here: relative caspase fold change +Dox/-Dox
[11] = measured here: total cells with miR-34 induction, stronger effect = lower value
[12] = measured here: total cells without miR-34 induction
[13] = MELAS cybrid survival, CellTiter-Glo 48 h, stronger effect = higher value
[14] = Rieske KO mouse fibroblast survival, CellTiter-Glo 72 h

For O=C(O)c1ccc(O)c2ncccc12, the outcome [1] was “inactive”, the AC50 [2] was 20.9 µM (active) and the outcome [3] was “inactive”. For the same compound, the outcome [4] was “inactive”, the fold change [5, 9] was 0.933 (inactive) and the fold change [5, 10] was 0.445. The cell count [5, 11] was 8640, the cell count [5, 12] was 9260 and the z-score [6, 13] was -0.339 (inactive). For the same compound, the z-score [6, 14] was 0.0902, the viability ([7]; at 0.000305 µM, OCI-C5x cells, with rucaparib 10 µM, 100% = cells with rucaparib alone) was 112% (inactive) and the viability ([7]; at 0.000305 µM, OCI-C5x cells, without rucaparib) was 117% (inactive). For the same compound, the viability ([7]; at 0.000305 µM, OCI-P5x cells, with rucaparib 20 µM, 100% = cells with rucaparib alone) was 94.2% (active), the viability ([7]; at 0.000305 µM, OCI-P5x cells, without rucaparib) was 89.3% (active) and the viability ([7]; at 0.00122 µM, OCI-C5x cells, with rucaparib 10 µM, 100% = cells with rucaparib alone) was 120% (inactive). For the same compound, the viability ([7]; at 0.00122 µM, OCI-C5x cells, without rucaparib) was 123% (inactive), the viability ([7]; at 0.00122 µM, OCI-P5x cells, with rucaparib 20 µM, 100% = cells with rucaparib alone) was 101% (inactive) and the viability ([7]; at 0.00122 µM, OCI-P5x cells, without rucaparib) was 97.9% (active). For the same compound, the viability ([7]; at 0.00488 µM, OCI-C5x cells, with rucaparib 10 µM, 100% = cells with rucaparib alone) was 120% (inactive), the viability ([7]; at 0.00488 µM, OCI-C5x cells, without rucaparib) was 116% (inactive) and the viability ([7]; at 0.00488 µM, OCI-P5x cells, with rucaparib 20 µM, 100% = cells with rucaparib alone) was 103% (inactive). For the same compound, the viability ([7]; at 0.00488 µM, OCI-P5x cells, without rucaparib) was 98.1% (active), the viability ([7]; at 0.0195 µM, OCI-C5x cells, with rucaparib 10 µM, 100% = cells with rucaparib alone) was 127% (inactive) and the viability ([7]; at 0.0195 µM, OCI-C5x cells, without rucaparib) was 113% (inactive). The viability ([7]; at 0.0195 µM, OCI-P5x cells, with rucaparib 20 µM, 100% = cells with rucaparib alone) was 100% (inactive), the viability ([7]; at 0.0195 µM, OCI-P5x cells, without rucaparib) was 105% (inactive) and the viability ([7]; at 0.0781 µM, OCI-C5x cells, with rucaparib 10 µM, 100% = cells with rucaparib alone) was 112% (inactive). The viability ([7]; at 0.0781 µM, OCI-C5x cells, without rucaparib) was 120% (inactive), the viability ([7]; at 0.0781 µM, OCI-P5x cells, with rucaparib 20 µM, 100% = cells with rucaparib alone) was 98.2% (active) and the viability ([7]; at 0.0781 µM, OCI-P5x cells, without rucaparib) was 103% (inactive). For the same compound, the viability ([7]; at 0.313 µM, OCI-C5x cells, with rucaparib 10 µM, 100% = cells with rucaparib alone) was 108% (inactive), the viability ([7]; at 0.313 µM, OCI-C5x cells, without rucaparib) was 121% (inactive) and the viability ([7]; at 0.313 µM, OCI-P5x cells, with rucaparib 20 µM, 100% = cells with rucaparib alone) was 96.3% (active). The viability ([7]; at 0.313 µM, OCI-P5x cells, without rucaparib) was 102% (inactive), the viability ([7]; at 1.25 µM, OCI-C5x cells, with rucaparib 10 µM, 100% = cells with rucaparib alone) was 110% (inactive) and the viability ([7]; at 1.25 µM, OCI-C5x cells, without rucaparib) was 115% (inactive). The viability ([7]; at 1.25 µM, OCI-P5x cells, with rucaparib 20 µM, 100% = cells with rucaparib alone) was 98.5% (active), the viability ([7]; at 1.25 µM, OCI-P5x cells, without rucaparib) was 106% (inactive) and the viability ([7]; at 5 µM, OCI-C5x cells, with rucaparib 10 µM, 100% = cells with rucaparib alone) was 115% (inactive). The viability ([7]; at 5 µM, OCI-C5x cells, without rucaparib) was 122% (inactive), the viability ([7]; at 5 µM, OCI-P5x cells, with rucaparib 20 µM, 100% = cells with rucaparib alone) was 111% (inactive) and the viability ([7]; at 5 µM, OCI-P5x cells, without rucaparib) was 111% (inactive).
With CS(=O)(=O)Nc1cc2occ(NC=O)c(=O)c2cc1Oc1ccccc1 the outcome [1] was “inactive”, the outcome [2] was “inactive” and the outcome [8] was “inactive”. For the same compound, the outcome [4] was “inactive”.
In the case of C[C@@]1(c2ncncc2F)NC(=O)c2cc(-c3cn[nH]c3)ccc21, the outcome [1] is reported as “inactive”, the outcome [2] is reported as “inactive” and the outcome [8] is reported as “inactive”. The outcome [4] was “inactive”.
In the case of NC1CCCN(c2c(/C=C3\SC(=O)NC3=O)cccc2-c2ccccc2)C1 (stereo not drawn), the outcome [1] is reported as “inactive”, the outcome [2] is reported as “inactive” and the outcome [8] is reported as “inactive”. For the same compound, the outcome [4] was “inactive”.
With CNCCN(C)Cc1cn[nH]c1-c1ccc(OC2CC(OCCC3CCOCC3)C2)cc1 (stereo not drawn) the outcome [1] was “inactive”, the outcome [2] was “inactive” and the outcome [8] was “inactive”. For the same compound, the outcome [4] was “inactive”.
For NS(=O)(=O)c1ccc(S(=O)(=O)Nc2cccc3c(Cl)c[nH]c23)cc1, the AC50 [1] was 3.32 µM (active), the AC50 [2] was 0.934 µM (active) and the AC50 [8] was 1.18 µM (active).
For Cc1nn(C)c(COc2ccc(N3CCN(S(=O)(=O)N(C)C)CC3)cc2)c1-c1cccc2c(CCCOc3cccc4ccccc34)c(C(=O)O)n(CCN3CCOCC3)c12, the AC50 [1] was 14.8 µM (active), the AC50 [2] was 18.6 µM (active) and the AC50 [8] was 18.6 µM (active). The outcome [4] was “inactive”.
For Cc1nc(-c2cn3c(n2)-c2ccc(-c4cnn(C(C)(C)C(N)=O)c4)cc2OCC3)n(C(C)C)n1, the AC50 [1] was 0.525 µM (active), the AC50 [2] was 0.295 µM (active) and the AC50 [3] was 0.105 µM (active). The IC50 [4] was 1.66 µM (active).
In the case of O=C(CCl)Nc1cccc(NC2=NS(=O)(=O)c3ccccc32)c1, the AC50 [1] is reported as 11.8 µM (active), the AC50 [2] is reported as 9.34 µM (active) and the AC50 [8] is reported as 5.25 µM (active).
For N[C@@H]1CN(c2c(F)cc3c(=O)c(C(=O)O)cn([C@@H]4C[C@@H]4F)c3c2Cl)CC12CC2, the outcome [1] was “inactive”, the outcome [2] was “inactive” and the outcome [8] was “inactive”. For the same compound, the outcome [4] was “inactive”.
In the case of Fc1ccc(-c2csc3ncnc(NCc4ccc5c(c4)OCO5)c23)cc1, the AC50 [1] is reported as 20.9 µM (active), the AC50 [2] is reported as 16.6 µM (active) and the AC50 [8] is reported as 18.6 µM (active). For the same compound, the outcome [4] was “inactive”.
For Cn1cc(-c2nc(N[C@@H]3CCCC[C@@H]3N)c(F)c3c2C(=O)NC3)cn1, the outcome [1] was “inactive”, the outcome [2] was “inactive” and the outcome [8] was “inactive”. For the same compound, the outcome [4] was “inactive”.
In the case of [2H]C([2H])([2H])C(O)([C@@H](C)/C=C/[C@@H](C)[C@H]1CC[C@H]2/C(=C/C=C3C[C@@H](O)C[C@H](O)C3)CCC[C@]12C)C([2H])([2H])[2H], the outcome [1] is reported as “inactive”, the outcome [2] is reported as “inactive” and the outcome [8] is reported as “inactive”.
With CC(=O)Nc1ccc(C(=O)NC(C)(C)C)cc1 the outcome [1] was “inactive”, the outcome [2] was “inactive” and the outcome [8] was “inactive”.
With CCN(c1cc(C#CCN2CCOCC2)cc(C(=O)NCc2c(C)cc(C)[nH]c2=O)c1C)C1CCC(N(C)CCOC)CC1 (stereo not drawn) the outcome [1] was “inactive”, the outcome [2] was “inactive” and the outcome [8] was “inactive”. For the same compound, the outcome [4] was “inactive”.
For O=C(Nc1ccc2c(=O)cc(-c3nn[nH]n3)oc2c1)c1ccc(OCCCCc2ccccc2)cc1, the outcome [1] was “inactive”, the outcome [2] was “inactive” and the outcome [3] was “inactive”. For the same compound, the outcome [4] was “inactive”, the fold change [5, 9] was 0.988 (inactive) and the fold change [5, 10] was 0.807. The cell count [5, 11] was 7750, the cell count [5, 12] was 7840 and the z-score [6, 13] was -0.481 (inactive). For the same compound, the z-score [6, 14] was -0.277.
For CC(=NNC(=O)c1cccc(S(=O)(=O)N2CCOCC2)c1)c1cc(Cl)ccc1O, the AC50 [1] was 8.33 µM (active), the AC50 [2] was 6.61 µM (active) and the AC50 [3] was 5.9 µM (active). The outcome [4] was “inactive”.
